# Source: PubChem (Broad Institute)
# aSyn 5UTR act – Activators via SNCA 5'UTR binding, MLPCN. actives 7.1% (n = 300,000). alpha-synuclein 5'UTR reporter, activators screen. activity score, % (tested at 7.5 µM), hits read low; in the data active means activity score below about -60%
# The depositor's hits bear a star. Many of the other results were omitted from the sample, so hits are more common in it than they were.
SMILES,aSyn 5UTR act
COc1ccc(C(=O)CCNc2cccc(Cl)c2)cc1,-114*
CCOC(=O)N/N=C(\C)c1cccs1,-67*
CCOc1ccc2nc(N3C(=O)/C(=C/c4ccc(Cl)cc4)NC3=S)sc2c1,-73*
COc1ccc2sc(NCc3ccccc3)nc2c1,-112*
CCOC(=O)C1CCN(C(=O)c2c(C)oc3c2C(=O)c2ccccc2C3=O)CC1,72
CCOC(=O)c1c(C)nc2sc(C(=O)Nc3ccccc3)c(N)c2c1-c1ccc(OC)cc1,-191*
C/C(=N\Nc1ccc(Cl)cc1)c1ccccn1,-138*
O=C(Nc1ccc(Cl)cc1)c1ccco1,-131*
O=C1CC(/C=C/c2ccccc2)=Nc2ccccc2N1,-252*
COc1ccccc1NC(=O)COc1ccc(CO)cc1Cl,-151*
Cc1ccc(CNc2ccc(N3CCOCC3)cc2)s1,-86*
Cc1ccc(C(=O)N/N=C/c2cccc(OC(=O)/C=C/c3ccco3)c2)cn1,-100*
CC1CCCN(c2ccc(C(=O)NCc3ccccc3)cn2)C1 (stereo unspecified),-103*
COC(=O)c1[nH]c2ccc(F)cc2c1NS(=O)(=O)c1ccc(OC)cc1,100
O=C(Nc1ccccc1Cl)c1ccc(-c2ccccn2)s1,-120*
CN(C)c1ccc(NC(=O)C2C3C=CC(C3)C2C(=O)O)cc1 (stereo unspecified),-73*
CCC(C)Nc1nc(N)c([N+](=O)[O-])c(NCc2ccccc2)n1 (stereo unspecified),65
COc1ccc2cc(C#N)c(SCC(=O)Nc3nonc3C)nc2c1,-79*
O=C(/C=C\c1ccco1)Nc1nc(-c2ccccc2)cs1,-121*
Cc1ccc(OCc2ccc(-c3ccccc3)cc2)c([N+](=O)[O-])n1,-84*
Cc1nccc(-c2ccc(-n3cnc4ccccc43)cc2)n1,-96*
O=C(Nc1ccc(F)cc1)Nc1nnc(-c2ccco2)s1,-100*
O=C(Nc1ccc(OC(F)(F)F)cc1)c1cnc2n(c1=O)CCS2,-160*
COc1ccc(C(=O)/C=C/c2ccccc2)c(OC)c1,-277*
COc1ccc(C(=O)Nc2ccc3nc(C)sc3c2)cc1OC,-101*
SMILES,aSyn 5UTR act
CC(C)(C)c1ccc(OCCn2ccccc2=O)cc1,-154*
Fc1ccc2nc(Nc3nc4cc5c(cc4s3)OCO5)sc2c1,-232*
CCOc1ccc2[nH]c(C(=O)N/N=C/c3ccccc3OC)cc2c1,-116*
Cc1ccc(S(=O)(=O)N2CCCCC2CCNC(=O)C(=O)NCc2ccco2)cc1 (stereo unspecified),-66*
Cc1ccc(C(=O)NCCCc2ccccc2)s1,-137*
COc1cccc(-c2nc(-c3ccc(NC(=O)c4cccs4)cc3)no2)c1,-154*
Cc1sc2c(c1C)CN(C(C)(C)C)CN2C(=O)c1ccccc1,-64*
COc1ccc(NC(=O)c2cc3c(=O)n(C)c4ccccc4c3n2C)cc1Cl,-72*
O=C1/C(=C\Nc2ccc(Cl)cc2)CCN1c1ncccn1,-158*
Cc1ccc(NC(=O)c2ccc(Cl)cc2Cl)cc1O,-170*
CO/N=C/c1ccc(Oc2ccc(C)cc2)c([N+](=O)[O-])c1,-90*
Cc1ccc(-c2cnc(-c3ccncc3)o2)cc1,-157*
Cc1cccc(NC(=O)Nc2ccc3c(c2)CCC3)c1,-116*
COc1ccc(-c2csc(-c3ccc(C(=O)O)cc3)n2)cc1,-160*
CCOc1ccc2nc(N=NC3=C(O)CC(C)(C)CC3=O)sc2c1,-98*
O=C(/C=C/c1ccc2c(c1)OCO2)c1ccc(F)cc1,-90*
O=C(Nc1ccc(Cl)c([N+](=O)[O-])c1)c1ccc2c(c1)OCCO2,-133*
Cc1ccsc1/C=N/Nc1ncc(Cl)cc1Cl,-71*
COc1ccc(/C=C/C(=O)c2ccccc2)c(OC)c1,-207*
Cc1occc1C(=O)NCCc1cccc(Cl)c1,-82*
Cc1ccc(C(=O)COc2ncnc3cc(Cl)ccc23)cc1,-76*
COc1ccc(C(=O)/C=C/c2ccccc2F)c(OC(=O)c2ccc([N+](=O)[O-])cc2)c1,-228*
Cc1ccn2cc(-c3cccc(NC(=O)C(C)C)c3)nc2c1,-107*
C/C(=N\Nc1nc2ccccc2[nH]1)c1cc2ccccc2o1,-138*
CCOC(=O)c1oc2ccc(CNCCO)c(Cl)c2c1C,-63*
SMILES,aSyn 5UTR act
CC(C)(C)Nc1ncnc2c1cnn2-c1ccccc1,-104*
CCCCN(CC)C(=O)c1cc2cc3ccc(Cl)cc3nc2o1,-87*
Cc1sc(NC(=O)CN2CCCC2)nc1-c1ccc2c(c1)CCN2C(=O)c1cccc(F)c1,-69*
O=C(NCc1ccccc1)c1cc(-c2ccco2)on1,-97*
COc1cc(-c2nc3ccc(N4CCN(C)CC4)cc3[nH]2)cc(OC)c1OC,-102*
O=C1C=C(N2CCCCC2)c2ccccc2C1=O,122
CCCN(CC(=O)Nc1cc(Cl)ccc1Cl)C(=O)/C=C/c1ccco1,-68*
c1ccc2[nH]c(CSc3nc4ccccc4o3)nc2c1,-78*
CSc1ccc(C2c3[nH]c4ccccc4c3CCN2C(=O)c2ccnn2C)cc1 (stereo unspecified),-166*
Cc1nc2ccc(NC(=O)N(C)c3ccccc3)cc2s1,-119*
COc1ccc2cc(C(=O)Nc3ccccc3)sc(=O)c2c1OC,-78*
COc1cccc(OCc2nnc(-c3cccs3)o2)c1,-142*
Cc1ccc(/C=C/C(=O)c2c(C)nc3ccccn23)cc1,-90*
CCC(=O)Nc1cccc(NC(=S)NC(=O)c2cc3ccccc3o2)c1,-133*
